Sampled rows, rich in hits. Any-hit rate of the full collection: about 12%.
L3MBTL1 block: qHTS Assay for the Inhibitors of L3MBTL1. AlphaScreen L3MBTL1–H3K9me1 peptide binding. Potency, µM (series often up to 57.1 µM), without a hit: at the top dose activity, negative = inhibition, most hits filed as inhibitors. Lethal(3)malignant brain tumor-like protein 1 (Homo sapiens), Q9Y468. 230,000 compounds, 0.66% hits; note: % is set by controls: 0 for no effect and ±100 for the full control effect; nearly all actives have a fitted effect of over 60% in size
Target sequence (Q9Y468 whole entry, looked up): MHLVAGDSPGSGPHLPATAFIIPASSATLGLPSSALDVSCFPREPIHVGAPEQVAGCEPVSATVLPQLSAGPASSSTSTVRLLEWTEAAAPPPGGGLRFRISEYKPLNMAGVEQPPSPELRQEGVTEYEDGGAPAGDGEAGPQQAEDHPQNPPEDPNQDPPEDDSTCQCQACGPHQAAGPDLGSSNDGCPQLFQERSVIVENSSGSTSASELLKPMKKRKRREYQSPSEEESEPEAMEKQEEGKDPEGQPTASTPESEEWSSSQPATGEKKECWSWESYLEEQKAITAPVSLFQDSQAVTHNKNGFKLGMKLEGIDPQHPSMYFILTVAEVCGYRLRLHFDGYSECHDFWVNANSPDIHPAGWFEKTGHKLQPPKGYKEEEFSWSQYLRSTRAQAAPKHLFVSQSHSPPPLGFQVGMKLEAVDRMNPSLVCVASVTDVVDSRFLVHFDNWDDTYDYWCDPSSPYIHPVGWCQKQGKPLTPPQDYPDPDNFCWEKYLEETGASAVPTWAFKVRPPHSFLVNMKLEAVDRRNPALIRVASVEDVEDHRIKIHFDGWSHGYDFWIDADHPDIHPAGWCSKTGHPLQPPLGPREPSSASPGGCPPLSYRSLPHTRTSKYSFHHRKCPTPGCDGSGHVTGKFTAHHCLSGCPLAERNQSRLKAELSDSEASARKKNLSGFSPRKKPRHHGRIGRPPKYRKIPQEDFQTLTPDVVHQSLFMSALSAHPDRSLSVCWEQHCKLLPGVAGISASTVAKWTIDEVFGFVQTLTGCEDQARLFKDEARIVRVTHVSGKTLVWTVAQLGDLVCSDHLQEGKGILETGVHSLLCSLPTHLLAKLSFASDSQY
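AlphaScreen proximity signal between nickel-chelate acceptor and streptavidin donor beads (final 10 ug/mL) reports binding of 50 nM L3MBTL1 to 75 nM biotin-H3 K9me1 peptide; complex incubated with compounds 30 min at room temperature; cefsulodin titration as control.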
HP1b chromo inh: HTS for Inhibitors of HP1-beta Chromodomain Interactions with Methylated Histone Tails. 390,000 compounds, 0.56% hits. Potency, µM (series often up to 114 µM), without a hit: at the highest dose activity change, negative = inhibition, most hits filed as inhibitors. AlphaScreen HP1-beta / biotin-H3K9me3 peptide binding. Chromobox protein homolog 1 (Homo sapiens), P83916; note: nearly all actives have a fitted effect of over 70% in size
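AlphaScreen: HP1-beta (50 nM) preformed 30 min with biotin-H3(1-18)K9me3 peptide (50 nM) in PBS pH 7.4, 0.01% Tween-20. Compound added for 30 min at RT, then streptavidin donor/nickel chelate acceptor beads (10 ug/mL) for 30 min.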
Sfp PPTase inh: qHTS Assay for Inhibitors of Bacillus subtilis Sfp phosphopantetheinyl transferase (PPTase). 310,000 compounds, 3.5% hits. Potency, µM, for inactives: largest response in the series, negative = inhibition, most hits filed as inhibitors. 4'-phosphopantetheinyl transferase ffp (Bacillus subtilis), Q9F4F7. Biochemical Sfp PPTase activity, qHTS. AID 1490, 2009;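 note: the enzyme is Sfp with the accession as filed and its product quenches rhodamine fluorescence; 0% = enzyme reaction without inhibitor and -100% = no enzyme wells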
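Buffer: 50 mM Hepes-Na pH 7.6, 10 mM MgCl2, 0.01% Nonidet P-40, 0.01% BSA. Enzyme 15 nM, pre-exposed to compound 15 min; substrates then added and fluorescence change tracked over 30 min.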
BAZ2B block: qHTS Assay for Inhibitors of BAZ2B | Potency, µM (series often up to 114 µM), for the others: at the highest dose activity change, negative = inhibition, hits mostly inhibitors | AlphaScreen BAZ2B-H3K14Ac peptide displacement | 360,000 compounds, 4.4% hits | AID 504333, 2011 | Bromodomain adjacent to zinc finger domain protein 2B (Homo sapiens), Q9UIF8; note: % is set by controls: 0 for no effect and ±100 for the full control effect; nearly all actives have a fitted effect of over 60% in size
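Inhibition is scored as reduced AlphaScreen emission. The BAZ2B/b-H3(5-23)K14Ac complex (50 nM each) in PBS pH 7.4, 0.01% Tween-20 meets compound (up to 110 uM) for 30 min at RT before bead addition.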
G9a block: qHTS Assay for Inhibitors of Histone Lysine Methyltransferase G9a; Histone-lysine N-methyltransferase EHMT2 (Homo sapiens), Q96KQ7; G9a H3K9 monomethylation, AlphaScreen, 2 h; Potency, µM (top dose mostly 102 µM), for inactives: top-dose activity, negative = inhibition, hits mostly inhibitors; 350,000 compounds, 8.8% hits; AID 504332, 2011; note: % is set by controls: 0 for no effect and ±100 for the full control effect; nearly all actives have a fitted effect of over 75% in size
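Readings reflect AlphaScreen signal from monomethyl-H3K9 antibody detection. HMT at 20 nM; substrate b-H3K9 500 nM; cofactor SAM 20 uM; 2 h RT reaction; compounds tested as titrations in qHTS with 15 min preincubation.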
JMJD2A Tudor inh: qHTS Assay for Inhibitors of JMJD2A-Tudor Domain; AID 504339, 2011; 390,000 compounds, 4.4% hits; Potency, µM (top dose mostly 114 µM), inactives show at the top dose activity change, negative = inhibition, usual class: inhibitors; Lysine-specific demethylase 4A (Homo sapiens), O75164; AlphaScreen JMJD2A-Tudor / H3K4me3 peptide binding; note: % is set by controls: 0 for no effect and ±100 for the full control effect; nearly all actives have a fitted effect of over 50% in size
The depositor's hits bear a star; ? = inconclusive; nt = no result shown; [ ] = another dose, or the depositor's remark. Calls come from the whole dose curve; as a rule, active = well fitted curve in the direction sought with a large enough effect; inconclusive = small, poorly fitted or top-dose-only effect, or another doubt; inactive = no such curve, though single readings can be large; an effect the other way counts as inactive or inconclusive. Potency is the fitted concentration of half-maximal effect.

SMILES	L3MBTL1 block	HP1b chromo inh	Sfp PPTase inh	BAZ2B block	G9a block	JMJD2A Tudor inh
Cc1cc(Nc2cccc(Cl)c2)nc2ccc(NC(=O)COc3ccc(Cl)cc3)cc12	nt	37%	nt	1%	1%[59 µM]	3%
COc1ccc(/C=N/N=C2\SCC(=O)N2c2c(C)n(C)n(-c3ccccc3)c2=O)cc1OC	6%	28%	9%	?	8.9µM*	-9%
O=C1N=c2ccc(Br)cc2=C1c1sc(=S)n(NS(=O)(=O)c2ccccc2)c1O	-11%	?	?	20µM*	16µM*	50µM*
CSc1ccc(CCNc2ncnc3onc(C)c23)cc1	nt	63%	nt	3%[57.1 µM]	-21%[59 µM]	-10%
CCN(CC)c1ccc(CC(=O)NC(C)Cc2ccccc2)cc1 (stereo not given)	-4%	-5%	14%	?	-24%[59 µM]	-19%
O=C(CN1CCN(S(=O)(=O)c2ccc(Br)cc2)CC1)c1ccc(O)c(O)c1	nt	37%	79µM*	?	10µM*	7%
O=C1C2CCCN2C(=O)N1CCCN1CCN(c2cccc(Cl)c2)CC1 (stereo not given)	-2%	32%	27%	1%	15%[59 µM]	-13%
CCOC(=O)C1CCCN(CCCc2ccccc2)C1 (stereo not given)	8%	47%	0%	-3%	-11%	-1%
COc1ccccc1CNC(=O)C1CCN(S(=O)(=O)c2cccc([N+](=O)[O-])c2)CC1	nt	25%	10%	-9%	12%[59 µM]	-5%
O=C(O)c1cn[nH]c1-n1cnnn1	0%	15%	-4%	-1%	50µM*	?
CCc1ccc(-c2csc3[n+]2CCN3C(C)=O)cc1	-7%	7%	40µM*	?	11µM*	-36%
CCOc1cc(-c2ccc(OC(=O)c3ccccc3F)cc2)cc(=O)c2c(C)oc(C)c12	nt	21%	nt	?	-28%[59 µM]	-33%
CCOc1ccc(Nc2nc(NCC3CCCO3)c3ccccc3n2)cc1 (stereo not given)	nt	2%	35µM*	32µM*	40µM*	?
CCOc1ccccc1CNCCCSc1nnnn1C	nt	26%	nt	-11%	-1%[59 µM]	-8%
CN(CCCC(=O)Nc1ccc(Br)cc1F)S(=O)(=O)c1ccccc1	nt	18%	-13%	0%	35µM*	1%
O=C(CSc1nnc(-c2cnccn2)n1Cc1ccco1)c1ccccc1	1%	41%	-12%	-29%	45µM*	-4%
CN(C)C1NC(=O)c2cc(-c3ccccc3)sc2N1 (stereo not given)	-16%	-14%	-24%	50µM*	?	?
CCN(CC)c1nc(N(CC)CC)[nH]c(=O)n1	nt	32%	nt	nt	nt	0%
COC(=O)Nc1ccc(S(=O)(=O)N2CCC(C)CC2)cc1	nt	18%	9%	11%	17%[12.7 µM]	-9%
COc1ccc(OC)c(NC(=O)c2cc3cc4ccc(C)cc4nc3s2)c1	nt	36%	nt	2%	0%[59 µM]	-5%
COc1ccccc1NC(=S)NC(=O)c1ccc(-c2ccc(Cl)cc2)o1	-3%	11%	18µM*	10%[57.1 µM]	-5%	-22%
Oc1ccccc1C(=S)N1CCN(c2cccc(Cl)c2)CC1	-28%	?	16µM*	45µM*	-9%[0.501 µM]	?
Cc1cc2cc3c(cc2nc1SCC(=O)O)OCCO3	7%	11%	14%	11%	10%[59 µM]	-2%
Cn1c(CCNC(=O)c2ccc(Cl)cc2)n[nH]c1=S	3%	23%	-26%	-1%[57.1 µM]	-26%[12.7 µM]	10µM*
Cc1cc(C(=O)CSc2ncccn2)c(C)n1-c1cccc(F)c1	-2%	-5%	-26%	-39%	?	-29%
SMILES	L3MBTL1 block	HP1b chromo inh	Sfp PPTase inh	BAZ2B block	G9a block	JMJD2A Tudor inh
Cc1ccccc1S(=O)(=O)NC1OC(=O)C(Oc2ccccc2)=C1Br (stereo not given)	-13%	12%	-2%	?	50µM*	-20%
COc1ccc(-c2cccc(-c3nc4ccc(Cl)cn4c3NC3CCCCC3)c2)cc1	0%	18%	nt	nt	nt	-34%
CCc1nnc2c(Nc3ccc(Br)c(C)c3)nc3ccccc3n12	nt	25%	nt	4%	?	?
O=S(=O)(c1ccc2nc(N3CCN(c4ccccc4F)CC3)ccc2c1)N1CCCCC1	nt	17%[57 µM]	-5%	-16%	18µM*	5%
COC(=O)c1c(NC(=O)CCC(=O)O)sc(Cc2ccccc2)c1C	nt	61%	7%	?	-25%	3%[11.4 µM]
COc1ccc(-c2nc3cnc(N4CCOCC4)nc3n(-c3ccc(OC)cc3)c2=O)cc1	nt	nt	-25%	nt	3%[0.501 µM]	nt
C=CCNC(=O)/C(C#N)=C/c1ccccc1[N+](=O)[O-]	1%	33%	-1%	-6%	?	-3%
CC(C)(C)c1ccc(O)c(O)c1	-3%	?	nt	-8%	9%[0.501 µM]	13µM*
CC(C)(C)c1ccc(C[C@H](C(=O)O)N2C(=O)c3ccc(C(=O)O)cc3C2=O)cc1	8%	nt	31%	1%	-6%[12.7 µM]	-23%
CN(C)CCNCCCOc1ccccc1-c1ccccc1	-8%	nt	50µM*	40µM*	8.9µM*	nt
CC(=O)N1CC[C@@H]2CC(=O)CC[C@@H]21	nt	nt	-3%	nt	23%[135 µM]	nt
Nn1cc(-c2ccccc2)nc1SCC(=O)Nc1ccc2c(c1)OCO2	-24%	-25%	-11%	4%	71µM*	?
O=C(NCc1ccco1)c1ccc(S(=O)(=O)N2CCCCC2)cc1	2%	29%	10%	-11%	-1%	-10%
COC(=O)C/C=C\[C@@H](C)[C@@H](/C=N\OC[C@@H](C)[C@H](OCc1ccccc1)C(C)C)NS(=O)(=O)c1ccc(C)cc1	nt	nt	9%	nt	nt	nt
CCC(c1nnnn1C1CCCCC1)N(Cc1ccco1)Cc1cc2ccc(OC)cc2[nH]c1=O (stereo not given)	6%	-13%	-23%	-30%	4%[12.7 µM]	-34%

High-throughput results from PubChem BioAssay.
